Our source for the inhibition values is PubChem BioAssay AID651674 (The Scripps Research Institute Molecular Screening Center, 2012).

The whole screen tested about 2,200 compounds, of which about 1,700 (77%) were called active.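 The calls were made as follows: active = mean inhibition across replicate wells exceeding the computed hit threshold (cut at about 13% in these data); inactive = the rest.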 So high a share suggests a set chosen from earlier hits. The list is a sample of the results.

The assay deals with Hepatocyte nuclear factor 4-alpha (Homo sapiens) (UniProt P41235). Put plainly: HNF4 dimerization inhibitors, counter-screen for ABHD5-PLIN5 interaction inhibitor project, biochemical, split-luciferase complementation, luminescence (AID 651674).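 Also: light from luciferase halves that rejoin when HNF4 fusion proteins dimerize; 0% = DMSO only wells and the 100% control is not given.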 The note with it: at 4 µM, hits give high values. (A counterscreen serves to expose hits that act by an unwanted route or on another target.)
Hepatocyte nuclear factor 4-alpha (Homo sapiens), sequence (P41235 whole entry, looked up, the tested form may be a part): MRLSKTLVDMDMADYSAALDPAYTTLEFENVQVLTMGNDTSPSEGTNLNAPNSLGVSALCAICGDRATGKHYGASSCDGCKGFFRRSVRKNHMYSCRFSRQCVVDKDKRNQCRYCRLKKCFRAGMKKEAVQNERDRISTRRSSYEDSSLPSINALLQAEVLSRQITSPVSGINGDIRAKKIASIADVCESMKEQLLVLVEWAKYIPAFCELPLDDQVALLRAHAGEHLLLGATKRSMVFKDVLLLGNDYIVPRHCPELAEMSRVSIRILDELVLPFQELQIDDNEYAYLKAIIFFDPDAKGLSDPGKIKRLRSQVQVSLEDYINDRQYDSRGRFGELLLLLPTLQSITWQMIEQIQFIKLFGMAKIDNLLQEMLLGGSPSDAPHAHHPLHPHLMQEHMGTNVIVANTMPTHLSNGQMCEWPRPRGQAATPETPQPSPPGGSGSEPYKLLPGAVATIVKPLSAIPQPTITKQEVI
For orientation: inhibition means the drop in the measured response relative to a control, in per cent. With `COc1ccc(CN2C(=O)NC(=O)/C(=C\c3ccc(OC)c(OC)c3OC)C2=O)cc1`, the inhibition is 31.3% (active).

As to `CCOC(=O)[C@]12Cc3ccccc3[C@H]1N(C1CCCCC1)C(=O)c1cc(OC)ccc12`, the inhibition was 27.9% (active).

As for `Cc1cccc(N2C(=O)NC(=O)/C(=C\c3cnn(-c4ccccc4)c3)C2=O)c1`, the inhibition was 68.7% (active).

As for `CCc1nnc(NS(=O)(=O)c2ccc(N=Cc3c(O)n(-c4ccccc4)c(=O)[nH]c3=O)cc2)s1`, the inhibition is 33.6% (active).

On to `CN(C)CC1Oc2ccccc2OC1(O)c1ccccc1` (stereo not given), for which the inhibition is 104% (active).
